# The list is not random: actives were taken first. Their share in the collection is about 11%.
# MCF10A rereplic – A quantitative high throughput screen for small molecules that induce DNA re-replication in MCF 10a normal breast cells. Potency, µM (series often up to 46.1 µM), for the others: top-dose activity, positive = re-replication, actives largely listed as activators. MCF 10A DNA re-replication, Hoechst nuclear intensity, 48 h. actives 2.9% (n = 350,000); also: potency is read from the fitted curve at half-maximal effect; % of control where 0% means no effect; nearly all actives have a fitted effect of over 50% in size
# IL-1B inflam inh – qHTS for Inhibitors of Inflammasome Signaling: IL-1-beta AlphaLISA Primary Screen; THP-1 LPS/ATP IL-1B secretion, AlphaLISA, 16 h; hits give low values; activity change, % at 57.5 µM; actives 4.7% (n = 360,000); AID 743279, 2014; in the data active = activity change below about -50%; inconclusive = mostly about -30% to -49%; also: % is scaled to controls: 0 for no effect and ±100 for the full control effect
#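 Secreted IL-1B measured by AlphaLISA bead assay after 16 h compound exposure of THP-1 cells; compounds (final up to 57.5 uM) added 1 h before LPS (250 ng/mL) and ATP (1.25 mM) stimulation; lower signal means less secretion.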
# VP16 counter – VP16 counterscreen qHTS for inhibitors of ROR gamma transcriptional activity | Potency, µM (top dose mostly 53.6 µM), for inactives: at the top dose activity, negative = inhibition, hits mostly inhibitors | AID 2546, 2010 | Drosophila S2 Gal4-VP16 UAS-luciferase, luminescence, 20 h | actives 3.5% (n = 310,000);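 also: Gal4-VP16 expression switched on by copper sulfate through the metallothionein promoter; potency is read from the fitted curve at half-maximal effect; % is scaled to controls: 0 for no effect and ±100 for the full control effect; nearly all actives have a fitted effect of over 50% in size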
# SW480 rereplic – A quantitative high throughput screen for small molecules that induce DNA re-replication in SW480 colon adenocarcinoma cells | SW480 DNA re-replication, Hoechst DNA content imaging, 48 h | Potency, µM (doses to about 46.1 µM), inactives show at the highest dose re-replication activation, hits mostly activators | actives 1.8% (n = 340,000) | AID 624297, 2012; also: potency is read from the fitted curve at half-maximal effect; % of control where 0% means no effect; nearly all actives have a fitted effect of over 55% in size
#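 Cells (250 per well) received 23 nL compound or DMSO by pin tool and were kept 48 hr at 37 C, 5% CO2. Nuclei were then stained with Hoechst for 40 min and scanned for DNA content.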
# RORg inh – qHTS for inhibitors of ROR gamma transcriptional activity; Nuclear receptor ROR-gamma (Mus musculus), P51450; Drosophila S2 Gal4-RORgamma UAS-luciferase reporter, 20 h; Potency, µM (series often up to 53.6 µM), without a hit: at the highest dose activity change, negative = inhibition, actives largely listed as inhibitors; AID 2551, 2010; actives 5.4% (n = 310,000); also: potency is read from the fitted curve at half-maximal effect; % is scaled to controls: 0 for no effect and ±100 for the full control effect; nearly all actives have a fitted effect of over 60% in size
# Target sequence (P51450 whole entry, looked up, the tested form may be a part): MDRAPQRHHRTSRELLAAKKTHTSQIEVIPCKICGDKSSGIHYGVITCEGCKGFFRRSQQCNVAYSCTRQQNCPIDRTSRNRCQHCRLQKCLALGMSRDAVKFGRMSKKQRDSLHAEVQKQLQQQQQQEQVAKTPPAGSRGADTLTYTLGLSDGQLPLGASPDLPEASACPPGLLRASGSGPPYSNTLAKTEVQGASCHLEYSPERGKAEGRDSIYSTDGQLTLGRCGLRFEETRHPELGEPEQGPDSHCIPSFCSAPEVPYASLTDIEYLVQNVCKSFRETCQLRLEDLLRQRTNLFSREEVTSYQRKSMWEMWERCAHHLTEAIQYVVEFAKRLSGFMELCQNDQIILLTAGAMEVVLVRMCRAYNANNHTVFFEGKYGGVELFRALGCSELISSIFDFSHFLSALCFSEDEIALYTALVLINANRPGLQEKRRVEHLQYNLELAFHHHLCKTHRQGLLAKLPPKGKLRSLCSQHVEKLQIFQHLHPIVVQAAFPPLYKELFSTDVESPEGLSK
#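 Drosophila S2 cells stably expressing Gal4-DBD/mouse RORγ fusion under metallothionein promoter plus UAS-luciferase; compound 1 h, then 700 uM CuSO4 induction for 20 h at ambient temperature; inhibition read as reduced luminescence.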
# The depositor's hits bear a star; ? = inconclusive; / = no result shown; [ ] = dose if it differs, or a comment. Unless noted, calls follow the shape of the dose curve; as a rule, active = well fitted curve in the direction sought with a large enough effect; inconclusive = small, poorly fitted or top-dose-only effect, or another doubt; inactive = no such curve, though single readings can be large; an effect the other way counts as inactive or inconclusive.
SMILES,MCF10A rereplic,IL-1B inflam inh,VP16 counter,SW480 rereplic,RORg inh
CN(c1ccccc1)c1nc(N)c([N+](=O)[O-])c(Nc2ccccc2F)n1,4%,0,-12%,-3%,31%
COc1ccccc1/C=C1\SC(=S)N(CCC(=O)NCCCn2ccnc2)C1=O,-14%,10,-10%,-5%,16µM*
COc1ccc(N2CCN(C(=O)COC(=O)CCc3ccccc3)CC2)cc1,-1%,30,/,-20%,/
CCN(CC)c1ccc(S(=O)(=O)Nc2cc(Cl)ccc2Cl)cc1NC(=S)NC(=O)C1CCCC1,12µM*,-50*,22µM*,7%,5µM*
COc1ccc(S(=O)(=O)NCC(=O)Nc2ccc3c(c2)OCCO3)cc1OC,1%,19,-5%,5%,-22%
CCOC(=O)c1sc2nc(C)cc(C)c2c1N,18µM*,0,/,?,2%[0.365 µM]
CC(OC(=O)c1ccc(Cl)c([N+](=O)[O-])c1)C(=O)N1CCN(Cc2ccccc2)CC1 (stereo not given),?,-96*,/,-9%,/
CCCCCCSc1ccc([C@H]2N[C@@](Cc3ccccc3)(C(=O)OC)[C@H]3C(=O)N(C)C(=O)[C@@H]23)cc1OC,13%,32,/,-2%,/
COc1ccc(C/C(C)=N/NC(=O)c2ccc(Cl)cc2)cc1,-2%,-3,?,-1%,11µM*
Cc1ccc(C(=O)N/N=C(/CC(=O)c2cccs2)C(F)(F)F)cc1,18µM*,16,7.1µM*,-3%,11µM*
O=C(NC(=S)N1CCN(c2ccccc2)CC1)c1c(F)cccc1F,1%,0,1.4µM*,2%,0.71µM*
O=C(COC(=O)c1ccc(O)cc1)NC1CCCCCC1,-1%,3,/,-4%,/
NC(=O)c1c(NC(=S)Nc2ccccc2)sc2c1CCCC2,6%[9.22 µM],-21,?,-13%,-124%
CCN(CC)c1ccc(/C=N/Nc2nc(C)cc(C)n2)cc1,?,23,13µM*,18µM*,1µM*
N#CCCN(C(=O)c1cc2c(s1)-c1ccccc1S(=O)(=O)C2)c1ccccc1,2%,-13,2%,16%,11%
O=C(CCCN1C(=O)C(=Cc2ccc3c(c2)OCO3)SC1=S)Nc1ccc(C(=O)O)c(O)c1,/,-1,/,/,/
CCOC(=O)c1cccc(NC(=O)Nc2ccc(OCC)cc2)c1,7%,-9,-22%,0%,-42%
CCCS(=O)(=O)N1CCN(Cc2ccc3c(c2)c2ccccc2n3CC)CC1,13µM*,?,-13%,?,-17%
S=C1NC[C@H](c2ccccc2)N1CCCCC1CCCCC1,?,21,3.2µM*,6%,0.45µM*
CNC(=O)CN(Cc1ccccc1)S(=O)(=O)c1ccccc1,17%,-7,-8%,-3%,-7%[10 µM]
CCN1CCN(Cc2ccc(NC(=O)c3ccc(C)c(NC(=O)c4nccnc4N)c3)cc2C(F)(F)F)CC1,24%,-93*,4%,-8%,20%
CCCCC(=O)NC(=S)Nc1cccc(Cl)c1N1CCCCC1,?,?,5µM*,14%,1.6µM*
O=C(NCCc1c[nH]c2ccccc12)OC1CC2CC1[C@H]1CCCCN1C2=O (stereo not given in full),/,4,/,/,/
COc1ccc(N=Nc2ccc(O)c3ncccc23)cc1,20%,93,?,?,0.13µM*
Cc1ccc(N=C2NC(=O)/C(=C/c3cccn3C)S2)c(C)c1,-6%,-21,-19%,-100%,10µM*
SMILES,MCF10A rereplic,IL-1B inflam inh,VP16 counter,SW480 rereplic,RORg inh
CCCCn1c(=O)c(-[n+]2ccccc2)c([O-])c2ccccc21,3%,18,-22%,-4%,11µM*
O=C1CC(/C=C/c2cccnc2)=Nc2ccccc2N1,?,-93*,13%,?,-21%
COc1ccc(CCNC(=O)C2CCN(Cc3nc(-c4ccccc4F)oc3C)CC2)cc1OC,5%,24,0%,0%,-3%
CN(C)c1ccc(NC(=O)CSc2nc3ccccc3c(=O)n2CC2CCCO2)cc1 (stereo not given),6%,-1,-3%,1%,?
COCCN(CCOC)S(=O)(=O)c1ccc(C(=O)Nc2nnc(COC)o2)cc1,6%,3,-7%,4%,?
CC(C)C(=O)N1CCN(c2ccc(NC(=O)c3ccc([N+](=O)[O-])o3)cc2)CC1,2.6µM*,-104*,?,2%,-6%

# Screening results: PubChem BioAssay, National Center for Advancing Translational Sciences (NCATS)
